Sampled rows, rich in hits. Any-hit rate of the full collection: about 11%.
Gal4-VP16 FLuc – counter-screen for ROR gamma inhibitors: Gal4-VP16 reporter. Drosophila S2 Gal4-VP16 UAS-luciferase, luminescence, 20 h. Potency, µM (doses to about 53.6 µM), usual class: inhibitors. actives 3.5% (n = 310,000);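 note: Gal4-VP16 expression switched on by copper sulfate through the metallothionein promoter; nearly all actives have a fitted effect of over 50% in size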
MCF10A rerep – DNA re-replication induction in MCF 10a cells | MCF 10A DNA re-replication, Hoechst nuclear intensity, 48 h | Potency, µM (highest dose often 46.1 µM), actives largely listed as activators | actives 2.9% (n = 350,000); note: nearly all actives have a fitted effect of over 50% in size
RORg inh – ROR gamma (mouse) transcription inhibition | P51450 | Drosophila S2 Gal4-RORgamma UAS-luciferase reporter, 20 h | Potency, µM (series often up to 53.6 µM), usual class: inhibitors | actives 5.4% (n = 310,000) | AID 2551; note: nearly all actives have a fitted effect of over 60% in size
Target sequence (P51450 whole entry, looked up, the tested form may be a part): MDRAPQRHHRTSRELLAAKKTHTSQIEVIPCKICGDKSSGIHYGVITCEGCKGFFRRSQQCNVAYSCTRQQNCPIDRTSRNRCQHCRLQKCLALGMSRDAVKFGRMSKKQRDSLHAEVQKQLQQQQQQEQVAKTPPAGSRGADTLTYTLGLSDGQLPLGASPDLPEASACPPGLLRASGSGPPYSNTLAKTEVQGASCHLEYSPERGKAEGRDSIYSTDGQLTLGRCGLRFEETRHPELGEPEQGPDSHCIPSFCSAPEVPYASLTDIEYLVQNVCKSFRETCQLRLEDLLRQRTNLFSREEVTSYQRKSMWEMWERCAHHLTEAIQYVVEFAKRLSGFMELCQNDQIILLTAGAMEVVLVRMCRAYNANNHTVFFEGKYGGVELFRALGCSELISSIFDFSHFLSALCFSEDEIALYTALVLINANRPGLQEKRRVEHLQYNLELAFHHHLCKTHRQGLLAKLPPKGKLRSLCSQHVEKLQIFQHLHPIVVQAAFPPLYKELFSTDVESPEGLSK
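Using a luciferase readout, inhibitors were identified by reduced reporter activity in Drosophila cells coexpressing a copper-inducible Gal4–ROR gamma fusion and UAS-driven Photinus luciferase, incubated 20 hr after 700 uM copper sulfate.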
SW480 rerep – DNA re-replication induction in SW480 cells. SW480 DNA re-replication, Hoechst DNA content imaging, 48 h. Potency, µM (titrated, usually from 46.1 µM), hits mostly activators. actives 1.8% (n = 340,000). AID 624297; note: nearly all actives have a fitted effect of over 55% in size
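DNA re-replication was detected as more nuclei of elevated Hoechst intensity after 48 hr exposure to compound (23 nL pinned per well of 250 cells).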
IL1B secr inh – inhibitors of inflammasome signaling (IL-1 beta secretion). actives 4.7% (n = 360,000). AID 743279. activity change, % at 57.5 µM. THP-1 LPS/ATP IL-1B secretion, AlphaLISA, 16 h; active compounds read low; in the data active = activity change below about -50%; inconclusive = mostly about -30% to -49%
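THP-1 cells pretreated 1 hr with compounds (up to 57.5 uM final), then stimulated with LPS (250 ng/mL final) plus ATP (1.25 mM final); secreted IL-1B measured by AlphaLISA after 16 hr, decreased signal indicating inhibition.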
Hits are given with their value; [ ] = dose if it differs, or a comment. Unless noted, calls come from the whole dose curve; as a rule, active = well fitted curve in the direction sought with a large enough effect; inconclusive = small, poorly fitted or top-dose-only effect, or another doubt; inactive = no such curve, though single readings can be large; an effect the other way counts as inactive or inconclusive.

What do the screens show for `COc1ccc(C2=Nn3c(nnc3-c3ccccc3C(F)(F)F)SC2)cc1OC1CCOC1` (stereo unspecified)?
MCF10A rerep: inactive; SW480 rerep: inactive

How did CCCCn1c(CCC(=O)O)nc2cc(S(=O)(=O)N3CCCC3)ccc21 do in these assays?
MCF10A rerep: inactive; SW480 rerep: inactive; IL1B secr inh: inactive

What do the screens show for `O=C(Cc1ccccc1)NNC(=O)Nc1cccc(Cl)c1`?
Gal4-VP16 FLuc: inactive; MCF10A rerep: inactive; RORg inh: inactive; SW480 rerep: inactive; IL1B secr inh: inactive

Results for c1cc(CNc2ccc3c(c2)OCO3)ccn1 ?
Gal4-VP16 FLuc: inactive; MCF10A rerep: inactive; RORg inh: inactive; SW480 rerep: inactive; IL1B secr inh: inactive

What do the screens show for `CN1CCN(c2nc(-c3cccc(C#N)c3)nc3ccccc23)CC1`?
Gal4-VP16 FLuc: inactive; RORg inh: inactive

How did Cc1cc(Br)c(OCc2ccc(C(=O)N/N=C/c3ccc[nH]3)cc2)c(Br)c1 do in these assays?
MCF10A rerep: inconclusive; SW480 rerep: 3.7µM; IL1B secr inh: -62

What do the screens show for `O=C(Oc1ccc2ccc(=O)oc2c1)c1ccc([N+](=O)[O-])cc1`?
MCF10A rerep: inactive; SW480 rerep: inactive; IL1B secr inh: inactive

What do the screens show for `Cc1ccc(C)c(NC(=S)N(Cc2ccco2)C(C)c2cccs2)c1` (stereo unspecified)?
Gal4-VP16 FLuc: 5µM; MCF10A rerep: inactive; RORg inh: 2.5µM; SW480 rerep: inactive; IL1B secr inh: inactive

How did NCCOc1ccccc1OCCN do in these assays?
Gal4-VP16 FLuc: inactive; MCF10A rerep: inactive; RORg inh: inactive; SW480 rerep: inactive; IL1B secr inh: inactive

Results for Cc1cc(/C=C(\C#N)C(=O)NC2CCCCCC2)c(C)[nH]1 ?
Gal4-VP16 FLuc: inactive; MCF10A rerep: inactive; RORg inh: inactive; SW480 rerep: inactive; IL1B secr inh: inactive

How did COc1ccc(OC)c(-c2c3c([nH]c(=S)c2C#N)CCCC3)c1 do in these assays?
Gal4-VP16 FLuc: inconclusive; MCF10A rerep: inactive; RORg inh: 16µM; SW480 rerep: inactive; IL1B secr inh: inactive

What do the screens show for `Oc1ccccc1C=NN=Cc1ccccc1Cl`?
MCF10A rerep: inactive; SW480 rerep: inactive; IL1B secr inh: inactive

Results for Cc1noc(C)c1C(=O)N1CCC[C@@]2(CCN(C(c3ccccc3)c3ccccc3)C2)C1 ?
Gal4-VP16 FLuc: inactive; RORg inh: inactive

Results for O=c1cc(-c2cccc(F)c2)[nH]c2ccccc12 ?
Gal4-VP16 FLuc: inactive; MCF10A rerep: 1.3µM; RORg inh: inactive; SW480 rerep: 1.3µM; IL1B secr inh: inactive

How did COc1ccc(C(=O)Nc2cccc(C(C)=O)c2)cc1S(=O)(=O)N1CCOCC1 do in these assays?
Gal4-VP16 FLuc: inactive; MCF10A rerep: inactive; RORg inh: inactive; SW480 rerep: inactive; IL1B secr inh: inactive

What do the screens show for `COc1ccc(-c2csc(NC(=S)NC(=O)c3cccs3)n2)cc1Br`?
Gal4-VP16 FLuc: 11µM; MCF10A rerep: inconclusive; RORg inh: 4.5µM; SW480 rerep: inconclusive; IL1B secr inh: inactive

Results for CN(C)CCCN(C(=O)c1ccc(S(=O)(=O)N2CCc3ccccc32)cc1)c1nc2c(Cl)cccc2s1 ?
Gal4-VP16 FLuc: inconclusive; MCF10A rerep: inconclusive; RORg inh: inconclusive; SW480 rerep: inconclusive; IL1B secr inh: -83

How did O=C(N[C@@H](Cc1ccccc1)C(=O)CCl)OCc1ccccc1 do in these assays?
MCF10A rerep: inconclusive; SW480 rerep: inconclusive; IL1B secr inh: -111

How did COc1ccc(/C=C/C(=O)Nc2ccc(OC)nc2)cc1 do in these assays?
Gal4-VP16 FLuc: inactive; MCF10A rerep: inactive; RORg inh: inactive; SW480 rerep: inactive; IL1B secr inh: inconclusive

How did CC(=O)C1=C(C)NC(SCC(N)=O)=C(C#N)C1CC(C)C (stereo unspecified) do in these assays?
Gal4-VP16 FLuc: inactive; MCF10A rerep: inactive; RORg inh: inactive; SW480 rerep: inactive; IL1B secr inh: inactive

How did Cc1ccc(NC(=O)CCN2C(=O)C3CCCCC3C2=O)cc1[N+](=O)[O-] (stereo unspecified) do in these assays?
MCF10A rerep: inactive; SW480 rerep: inactive; IL1B secr inh: inactive

Results for Cc1csc(NC(=O)c2ccc(C)c([N+](=O)[O-])c2)n1 ?
Gal4-VP16 FLuc: 14µM; MCF10A rerep: inactive; RORg inh: inconclusive; SW480 rerep: inactive; IL1B secr inh: inactive

How did CCOc1ccccc1N1CCN(C(=O)C2c3ccccc3Oc3ccccc32)CC1 do in these assays?
Gal4-VP16 FLuc: inactive; MCF10A rerep: 6.5µM; RORg inh: inactive; SW480 rerep: 16µM; IL1B secr inh: inactive

Results for C#CCOCCOCCOCCNc1nc(N2CCN(C(=O)CCCCCCCCCCNC(=O)Cn3cc(CCCCCN)nn3)CC2)nc(N2CCN(C(=O)CCCCCCCCCCNC(=O)[C@@H]([C@H](C)O)n3cc(C)nn3)CC2)n1 ?
MCF10A rerep: inactive; SW480 rerep: inactive; IL1B secr inh: inactive

Results for CC(=O)Nc1ccc2c(c1)C(N1CC3CCC(CC3)C1)c1ccccc1-2 (stereo unspecified) ?
MCF10A rerep: inconclusive; SW480 rerep: inactive; IL1B secr inh: inconclusive

What do the screens show for `CCNc1nc(CSc2ccccc2)nc2sc(C)c(C)c12`?
Gal4-VP16 FLuc: 5µM; MCF10A rerep: inconclusive; RORg inh: 5.6µM; SW480 rerep: inactive; IL1B secr inh: inactive

Results for C=CCn1c(COc2ccc(CC)cc2)nnc1SC/C(O)=C(\C#N)c1nc2ccccc2[nH]1 ?
Gal4-VP16 FLuc: inconclusive; MCF10A rerep: inconclusive; RORg inh: 11.2µM; SW480 rerep: inactive; IL1B secr inh: inactive

How did C=CCOc1ccc(C(c2c(O)nc(SC)[nH]c2=O)c2c(O)nc(SC)[nH]c2=O)cc1 do in these assays?
MCF10A rerep: inactive; SW480 rerep: inactive; IL1B secr inh: inactive

What do the screens show for `O=[N+]([O-])c1ccc2nc(NCCCO)nc(-c3ccccc3)c2c1`?
Gal4-VP16 FLuc: inactive; MCF10A rerep: 14.6µM; RORg inh: inactive; SW480 rerep: inactive; IL1B secr inh: inactive

Results for CCCCC1=CC2=C(c3ccco3)C(=O)C(C)(OC(=O)c3cccs3)C(=O)C2=CO1 (stereo unspecified) ?
Gal4-VP16 FLuc: inactive; RORg inh: inactive

Results for NC(=S)COc1ccccc1 ?
Gal4-VP16 FLuc: inactive; MCF10A rerep: inactive; RORg inh: 22µM; SW480 rerep: inactive; IL1B secr inh: inactive

What do the screens show for `O=C(Nc1sc2c(c1C(=O)NCCO)CCCC2)c1ccco1`?
Gal4-VP16 FLuc: inactive; MCF10A rerep: inactive; RORg inh: inactive; SW480 rerep: inconclusive; IL1B secr inh: -59

What do the screens show for `CC(C)Cn1c(N)c(C(=O)COC(=O)[C@H](C)NC(=O)c2ccccc2Cl)c(=O)n(C)c1=O`?
MCF10A rerep: inactive; SW480 rerep: inactive; IL1B secr inh: inactive

Results for COCCNC(=O)/C(C#N)=C/c1c(N2CCN(C)CC2)nc2c(C)cccn2c1=O ?
Gal4-VP16 FLuc: inactive; MCF10A rerep: inactive; RORg inh: inactive; SW480 rerep: 21µM; IL1B secr inh: inactive

From PubChem BioAssay
